From PubChem BioAssay AID488969 (Vanderbilt High Throughput Screening Facility, 2010)
Over roughly 110,000 compounds, “z-score” has its median near -0.1; the highest 2% begin near 2. The sample as a whole holds a higher share of the highest values than the screen did. The source made the active and inactive calls.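 How the source made its calls: active means z-score in the third read window above 3 or below -3; inactive means the rest.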

What follows are compounds tested against Metabotropic glutamate receptor 8 (Rattus norvegicus) (UniProt P70579) (assay: mGluR8 Gi/Go-coupled signaling modulation – cell-based, rat, thallium flux, HTS, primary screen (AID 488969)). Settings: HEK293 rat mGluR8, GIRK (G protein-gated inwardly rectifying potassium channel) thallium flux, FluoZin2; at 10 µM; stronger effect = higher value; submaximal glutamate (EC20) added with thallium.
Sequence of Metabotropic glutamate receptor 8 (Rattus norvegicus) (P70579 whole entry, looked up): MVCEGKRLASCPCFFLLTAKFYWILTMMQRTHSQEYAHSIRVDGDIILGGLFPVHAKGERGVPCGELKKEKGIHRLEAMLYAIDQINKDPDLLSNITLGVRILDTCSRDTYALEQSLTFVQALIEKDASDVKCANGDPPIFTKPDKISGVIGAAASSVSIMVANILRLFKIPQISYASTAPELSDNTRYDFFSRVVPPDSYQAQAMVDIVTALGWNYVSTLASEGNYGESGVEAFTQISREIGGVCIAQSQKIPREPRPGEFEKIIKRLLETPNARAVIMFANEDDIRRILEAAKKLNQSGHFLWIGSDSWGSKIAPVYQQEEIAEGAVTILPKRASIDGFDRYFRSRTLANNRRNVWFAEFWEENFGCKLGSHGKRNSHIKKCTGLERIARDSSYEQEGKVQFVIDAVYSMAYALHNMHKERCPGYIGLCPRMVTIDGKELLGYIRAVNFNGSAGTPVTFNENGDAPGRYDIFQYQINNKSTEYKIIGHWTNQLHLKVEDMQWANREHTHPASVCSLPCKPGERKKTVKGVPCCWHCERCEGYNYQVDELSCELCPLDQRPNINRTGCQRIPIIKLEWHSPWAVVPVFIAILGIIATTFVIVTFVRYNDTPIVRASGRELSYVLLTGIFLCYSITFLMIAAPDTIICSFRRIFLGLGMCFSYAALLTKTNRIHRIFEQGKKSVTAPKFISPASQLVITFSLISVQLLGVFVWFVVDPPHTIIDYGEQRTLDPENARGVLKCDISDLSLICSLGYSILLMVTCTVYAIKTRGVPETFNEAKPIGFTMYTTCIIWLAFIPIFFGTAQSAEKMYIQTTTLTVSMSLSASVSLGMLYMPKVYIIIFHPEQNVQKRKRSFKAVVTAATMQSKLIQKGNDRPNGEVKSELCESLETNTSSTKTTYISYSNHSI

SMILES	z-score
C/C(=N\NC(=O)C(NC(=O)c1ccccc1)C(C)C)c1ccccc1 (configuration not stated)	-0.068
CCCCNc1c2c3c(cccc3n(C)c1=O)C(=O)c1ccccc1-2	16.2 (active)
O=C(CSc1nc2c(c(C(F)(F)F)n1)CCc1ccccc1-2)NCc1ccccc1	0.257
O=C(Nc1ccc2c(c1)OCCO2)C1CCC1	0.045
Cc1cccc(NC(=S)NNC(=O)c2csc(C(C)C)c2)c1	8.28 (active)
Cn1cc(-c2nc3ccccc3[nH]2)c2ccccc21	-1.41
O=P(OC1CCCCC1)(OC1CCCCC1)C(O)c1ccccc1 (configuration not stated)	-0.904
CCOc1ccc2cc(S(=O)(=O)n3ccnc3C)ccc2c1	0.917
CS(=O)(=O)N(CC(=O)Nc1ccccc1)Cc1ccc(Cl)cc1	0.264
O=S(=O)(c1ccc(-c2nnc(SCc3nnc(-c4ccccc4)o3)o2)cc1)N1CCCC1	3.72 (active)
CCCOC(=O)NC(CC)COC(=O)Nc1cc(C)ccc1C (configuration not stated)	-0.0367
CCCc1cc(-c2n[nH]c(=S)n2Cc2ccccc2)cs1	4.6 (active)
O=[N+]([O-])c1ccc(-c2cn(-c3ccc(Cl)cc3)c(=S)[nH]2)cc1	2.83
Cc1cc(N2CCCCCC2)nc2ccccc12	-0.134
CCCCC(=O)Nc1ccc(C(=O)NNC(=S)NC(=O)c2cccs2)cc1	0.439
O=S(=O)(Nc1cccnc1)c1cc(Cl)ccc1Cl	-0.00571
CC1CN(CC(=O)c2c(N)n(Cc3ccccc3)c(=O)n(C)c2=O)CC(C)O1 (configuration not stated)	0.178
CCc1ccc(OCC(=O)N/N=C/c2ccc(OS(=O)(=O)c3ccc(C)cc3)c(OC)c2)cc1	-0.212
Cc1ccc(C2(CC(=O)N3CCCC3)CCOC(C(C)C)C2)cc1 (configuration not stated)	-0.0604
CSc1nnc(CNC(=O)C23CC4CC(CC(C4)C2)C3)n1Cc1ccccc1	-0.331
Cc1cc(C)n(-c2nncn2NC(=O)c2ccc(Cl)cc2O)n1	2.24
COC(=O)c1ccc(NS(=O)(=O)c2ccc(OC)cc2)cc1	0.37
CCCCOc1c(Br)cc(/C=N/O)cc1OCC	2.8

SMILES	z-score
Cc1cc2c(C)cc(=O)oc2c2c1NCCC2	-0.295
CC1SC(c2ccc(Cl)cc2Cl)NC1=O (configuration not stated)	-0.0303
c1ccc(COc2ccc(OCCCCN3CCCC3)cc2)cc1	0.565
CCc1nnc2sc(-c3cc(-c4ccccc4)nc4ccccc34)nn12	-0.507
COCCN(CCOC)C(=O)CCn1c(=O)oc2ccccc21	0.976
Clc1ccccc1-c1ccc(/C=N/n2cnnc2)o1	0.334
CC1CCCC(NC(=O)Cn2cc3c(n2)CCCCC3)C1C (configuration not stated)	0.237
CN(C(=O)c1ccccn1)c1nnc(-c2ccncc2)s1	-0.931
Cc1ccc2oc(-c3cccc(NC(=O)c4cc(-n5cnnc5)ccc4Cl)c3)nc2c1	-0.0315
COc1cccc(OCC(=O)NNC(=O)c2ccc(-c3ccccc3)cc2)c1	0.902
Cc1ccc2nsnc2c1NC(=O)c1ccc2c(c1)OCCO2	-0.679
CCOC(=O)c1ccc(NC(=S)NC2CCCC2)cc1	2.61
O=C(CN(Cc1ccccc1)C(=O)CSc1nnc(COc2ccccc2)o1)NC1CCCC1	0.0593
Cn1c(=O)[nH]c2sc3c(c2c1=O)CC(C)(C)OC3	-0.263
COc1ccc(CNC(=O)CN(Cc2ccc(C)cc2)S(=O)(=O)c2ccc(Cl)cc2)cc1	0.0059
CCCc1cc(=O)[nH]c(SCC(=O)N2N=C(c3ccc(Cl)cc3)CC2c2ccco2)n1 (configuration not stated)	-0.126
CCn1c2ccccc2c2cc(NC(=O)C/C(C)=N/NC(=O)c3ccccc3N)ccc21	-0.0756
Cc1nc2c(C)cccc2cc1C(=O)N/N=C/c1cccc([N+](=O)[O-])c1	-0.361
FC(F)Sc1ccc(NC(=S)NC2CCC(NC(=S)Nc3ccc(SC(F)F)cc3)CC2)cc1 (configuration not stated)	-0.2
CC1(C)Cc2c(sc3[nH]c(=S)n(Cc4ccccc4)c(=O)c23)CO1	14.5 (active)
COc1ccc(CNC(=O)c2ccc(-c3ccccc3)cc2)cc1	-0.113
Cc1cc(C)nc(NS(=O)(=O)c2ccc(NC(=O)c3ccc(S(=O)(=O)N4CC(C)OC(C)C4)cc3)cc2)n1 (configuration not stated)	-0.605
CCOC(=O)C(Oc1ccc2c(-c3ccccc3)cc(=O)oc2c1C)c1ccccc1 (configuration not stated)	-0.0738

SMILES	z-score
O=c1c2cccnc2[nH]c(=S)n1Cc1ccccc1	3 (active)
COc1ccc(/C=N/NC(=O)c2nc(-c3ccccc3)cc(-c3ccccc3)n2)cc1OC	0.42
CCOc1ccc2nc(NC(=O)c3ccoc3C)sc2c1	-0.855
CCOc1ccc(C(=O)CC(=O)C(=O)NCCc2ccc(OC)c(OC)c2)cc1	-0.0424
Cc1cccc(C)c1-n1c(C)cc(/C=N/NC(=O)c2ccncc2)c1C	0.0638
COc1ccccc1C(O)Cc1nc2ccccc2n1C (configuration not stated)	-0.393
CC1=CC(C)(C)N(C(=O)c2ccccc2)c2ccc(C)cc21	-0.576
NC(=O)C1(NC(=O)[C@@H]2CC3(CC(c4cccc(NC(=O)[C@@H]5CCC(=O)N5)c4)=NO3)CN2C(=O)Cc2ccc(C(F)(F)F)cc2)CC1 (some centres not stated)	-0.279
CCc1ccc(Nc2nnc(SCC(=O)N(C)CC(=O)Nc3ccccc3CC)s2)cc1	-0.439
O=C(NCCCN1CCN(c2ccccc2)CC1)Nc1ccccc1C(F)(F)F	-0.506
Cc1cccc(NC(=O)c2ccccc2Br)n1	0.0402
O=C(Nc1nnc(-c2ccc(Cl)cc2)o1)Nc1ccccc1Cl	1.85
O=C1C2ON(c3ccccc3)C(c3ccncc3)C2C(=O)N1c1ccc(N2CCOCC2)cc1 (configuration not stated)	-0.522
O=C(c1nc2ccccc2s1)N1CCSCC1	0.0723
COc1ccc2nc(C(F)(F)C(F)(F)F)c(C#N)c(N)c2c1	-0.334
COc1ccc(C)cc1S(=O)(=O)Nc1ccccc1C	-0.428
CCN(CC)C(=O)n1nc(C)c(CN2C(=O)c3ccccc3C2=O)c1C	-0.151
COc1cc(C(=O)Nc2ccc(S(=O)(=O)NC(C)(C)C)cc2)cc(OC)c1OC	-0.258
COC(=O)c1[nH]c2ccccc2c1NC(=O)/C=C/c1ccc2c(c1)OCO2	0.563
COC(=O)c1ccccc1NC(=O)CSc1nnc(Cc2ccc(Cl)cc2)o1	-0.323
COC(=O)C(O)(CC(=O)Nc1ccc(OC(F)(F)F)cc1)C(F)(F)F (configuration not stated)	-0.408
COc1ccc(OCCC(=O)OCC(=O)NCc2ccccc2)cc1	-0.332
CCCCCn1ccc(=N)cc1	1.99

SMILES	z-score
Cn1nnc(NC(=O)c2ccco2)n1	0.813
NC(=O)SCC(=O)Nc1ccc(Cl)cc1	5.18 (active)
Cc1sc2ncnc(SCC(=O)c3ccc(Cl)s3)c2c1C	1.06
CCCC(=O)NC(=S)Nc1cccc(NC(=O)c2ccc(Cl)cc2Cl)c1	-0.0719
CCn1c(-c2ccc(-c3ccccc3)cc2)c[nH]c1=S	3.86 (active)
COc1ccc(S(=O)(=O)N(C(C)=O)c2ccc(OC(C)=O)c3ccccc23)cc1[N+](=O)[O-]	-0.812
COCCSc1ccccc1C(=O)Nc1ccncc1	0.236
O=C(Nc1nnc(-c2ccc(Cl)cc2)o1)c1nc2ccccc2s1	4.07 (active)
Cc1c(NC(=O)c2cc3nc(-c4ccc(Br)cc4)cc(C(F)(F)F)n3n2)c(=O)n(-c2ccccc2)n1C	-0.51
CCN(CC)S(=O)(=O)c1ccc(N2CCOCC2)c(NC(=O)C(=O)c2c(-c3ccccc3)cc3ccccn23)c1	-0.54
O=c1c2c(nc3c(-c4cccc(Br)c4)c[nH]n13)CCCC2	6.35 (active)
CN(C)c1cccc(NC2=CC(=[N+]3CCOCC3)CC(C)(C)C2)c1	0.942
CCOc1ccc(/C=C2\SC(=O)N(CCNC(=O)C3COc4ccccc4O3)C2=O)cc1OC (configuration not stated)	-0.337
COc1ccc(O)c(/C=N\NC(=O)CCn2nnc3ccccc32)c1	-0.125
O=c1oc2cc(OCc3ccc(F)cc3F)ccc2cc1-c1ccc2ccccc2n1	-0.209
COc1ccc(S(=O)(=O)N(CCc2ccccc2)CC(=O)O)cc1	2.73
Cc1ccc(/C=N/n2nnnc2N)cc1[N+](=O)[O-]	0.159
COc1cc(S(=O)(=O)N(Cc2ccccn2)Cc2ccco2)ccc1-n1cnnn1	-0.493
CC(C)C(NC(=O)C1CCCCC1)C(=O)Nc1ccncc1 (configuration not stated)	0.244
Cc1ccc(Cn2c(SCC(C)C)nc3c2c(=O)[nH]c(=O)n3C)cc1	-0.876
C/C(N)=C(/C#N)C(=O)CSc1nnnn1-c1ccc(C)cc1	0.331
CNC(=O)c1ccc2nc(NC(C)=O)sc2c1	8.42 (active)
Cc1ccc(-n2[nH]c(C)c(C=Nc3ccc(S(=O)(=O)Nc4nc(C)cc(C)n4)cc3)c2=O)c(C)c1	-0.0925

SMILES	z-score
CCCn1c(SCC(=O)c2ccc(OC)c(OC)c2)nc2c1c(=O)n(C)c(=O)n2C	-0.237
CCCCN(CCCC)C(=S)NC(=O)c1ccccc1Cl	-0.755
O=c1c(CN2CCN(Cc3ccccc3)CC2)coc2ccc(Cl)cc12	-0.714
C#CCN(C)CC/C=C1\c2ccccc2CSc2ccccc21	1.63
O=C(Nc1cc(Cl)ccc1Oc1ccccc1)c1ccccc1F	3.37 (active)
COc1cc(C(=O)Nc2ccc(Oc3ncnc4sc(-c5ccccc5)cc34)cc2)cc(OC)c1OC	0.344
CCNCCNC(=O)c1c(O)c2ccccc2n(CC)c1=O	-0.289
CCN1CCN(C(=O)C(C)N(c2ccc(C)cc2)S(C)(=O)=O)CC1 (configuration not stated)	1.05
O=C(NNC(=O)c1cccs1)c1ccc(Br)o1	-0.207
O=C(N/N=C/c1ccc(-c2ccccc2[N+](=O)[O-])o1)c1cncc(Br)c1	-1.68
O=C(c1ccccc1-c1ccccc1)N1CCN(c2ccccn2)CC1	-0.0481
O=C1CN(C(=O)CSc2nc3ccccc3c(=O)n2Cc2ccc(F)cc2)c2ccccc2N1	3.79 (active)
CCCc1[nH]nc2c1C(c1ccc(OCCN3CCOCC3)c(OCC)c1)C(C#N)=C(N)O2 (configuration not stated)	-0.892
CSc1nnc(CSCc2ccc(Cl)cc2Cl)n1-c1ccccc1	-0.0778
COC(=O)N/N=C/c1ccc(OCCSc2ccc(Cl)cc2)c(OC)c1	0.427
CC(NC(=O)C1CCN(S(=O)(=O)c2cc([N+](=O)[O-])ccc2Cl)CC1)c1ccccc1 (configuration not stated)	-0.238
COc1ccc(-n2c(COc3ccc4ccccc4c3)nnc2SCC(=O)NCc2ccco2)cc1	0.832
Cc1sc(NC(=O)c2ccco2)c(C(=O)c2ccc(Cl)cc2)c1C	-0.135
O=C(CSc1nnc(-c2cnccn2)n1Cc1ccco1)c1ccc(Cl)cc1	-0.74
CC1Cc2ccccc2N1C(=S)NC(=O)c1ccc(Cl)cc1Cl (configuration not stated)	13.5 (active)
